About 79,000 compounds went through this panel and 15% of them were active in at least one assay; those are over-represented in the sample as a whole. Active and inactive are the calls of the source. No stated cut-off is given here; in the data, active means growth inhibition above about 70%; inactive means the rest.
Experiments:
[1] = NCI Yeast Anticancer Drug Screen. Data for the rad52 strain (AID 147);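 further: 0% = growth of vehicle-treated control cultures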; settings: S. cerevisiae rad52 mutant growth inhibition, stronger effect = higher value
Summary of the method: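 Compounds are applied to a genetically defined yeast strain lacking normal DNA damage repair, and inhibition of growth is expressed relative to cultures given vehicle only.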

[2] = NCI Yeast Anticancer Drug Screen. Data for the wt1 strain (AID 149);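 further: 0% = growth of vehicle-treated wt1 cultures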; settings: S. cerevisiae wt1 strain (SPY 50644) growth inhibition, stronger effect = higher value
Summary of the method: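 Vehicle-normalised growth inhibition; strain wt1; compound exposure.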

[3] = NCI Yeast Anticancer Drug Screen. Data for the rad50EPP+ strain (AID 151);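 further: 0% = growth of vehicle-treated control cultures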; settings: S. cerevisiae rad50 mutant strain, stronger effect = higher value
Summary of the method: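 Compounds were applied to the rad50EPP+ yeast strain, which bears a defined DNA repair alteration, and growth inhibition was determined relative to vehicle-treated cultures.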

[4] = NCI Yeast Anticancer Drug Screen. Data for the mgt1 strain (AID 153); settings: S. cerevisiae mgt1 mutant growth inhibition, stronger effect = higher value
Summary of the method: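 Strain: mgt1 yeast, one of a set carrying defined DNA damage repair or cell cycle control alterations. Compound-treated growth compared with vehicle.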

[5] = NCI Yeast Anticancer Drug Screen. Data for the rad50 strain (AID 155);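 further: 0% = growth of vehicle-only cultures of the same strain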; settings: S. cerevisiae rad50 strain growth inhibition, stronger effect = higher value
Summary of the method: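 A DNA repair-deficient yeast mutant serves as the test organism; compound-induced growth inhibition is calculated against vehicle-treated cells.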

[6] = NCI Yeast Anticancer Drug Screen. Data for the mec2-1 strain (AID 157); settings: S. cerevisiae mec2-1 strain, stronger effect = higher value
Summary of the method: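 Strain: mec2-1 (DNA repair/cell cycle alteration). Compound exposure, then growth measured; inhibition expressed relative to vehicle.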

[7] = NCI Yeast Anticancer Drug Screen. Data for the rad14 strain (AID 159);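 further: 0% = growth of vehicle-treated control cultures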; settings: S. cerevisiae rad14 strain growth inhibition, stronger effect = higher value
Summary of the method: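 Vehicle-treated cultures served as the baseline for growth inhibition of a DNA repair-mutant yeast strain exposed to each compound.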

[8] = NCI Yeast Anticancer Drug Screen. Data for the sgs1 mgt1 strain (AID 161);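 further: 0% = growth of cultures given vehicle only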; settings: S. cerevisiae sgs1 mgt1 strain, stronger effect = higher value
Summary of the method: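 Inhibition of yeast growth, normalised to vehicle-treated controls, is reported for a strain bearing genetic alterations in DNA damage repair.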

[9] = NCI Yeast Anticancer Drug Screen. Data for the CLN2oe strain (AID 163);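 further: 0% = growth of vehicle-only control cultures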; settings: S. cerevisiae CLN2oe strain, stronger effect = higher value
Summary of the method: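 Growth of a genetically modified yeast strain is measured after compound exposure and compared with cultures given vehicle alone.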

[10] = NCI Yeast Anticancer Drug Screen. Data for the cln2 rad14 strain (AID 165);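 further: 0% = growth equal to vehicle treated cultures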; settings: S. cerevisiae cln2 rad14 strain, stronger effect = higher value
Summary of the method: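 Compounds are applied to the cln2 rad14 yeast strain, and growth is then compared with that of vehicle-treated cultures to give inhibition.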

[11] = NCI Yeast Anticancer Drug Screen. Data for the bub3 strain (AID 167); settings: S. cerevisiae bub3 mutant strain, stronger effect = higher value
Summary of the method: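 Inhibition values come from growth of compound-treated mutant yeast normalised to vehicle-treated controls.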

[12] = NCI Yeast Anticancer Drug Screen. Data for the wt2 strain (AID 169);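 further: 0% = growth of vehicle-treated yeast cultures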; settings: S. cerevisiae wt2 strain growth inhibition, stronger effect = higher value
Summary of the method: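 This strain belongs to a panel of yeast strains with defined genetic alterations in DNA damage repair or cell cycle control. Compounds are applied, and growth inhibition is measured against vehicle-treated cultures.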

[13] = NCI Yeast Anticancer Drug Screen. Data for the mlh1 strain (AID 171);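 further: 0% = growth of vehicle-treated control cultures of the same strain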; settings: S. cerevisiae mlh1 strain growth inhibition, stronger effect = higher value
Summary of the method: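 Growth of the mutant yeast strain after compound exposure, expressed as inhibition relative to vehicle-only controls.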

[14] = NCI Yeast Anticancer Drug Screen. Data for the sgs1 strain (AID 173);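 further: 0% = growth of vehicle-only control cultures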; settings: S. cerevisiae sgs1 mutant, stronger effect = higher value
Summary of the method: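 Growth of a yeast strain bearing a defined genetic alteration is measured after compound treatment. Inhibition is expressed relative to vehicle-only controls.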

[15] = NCI Yeast Anticancer Drug Screen. Data for the mlh1 rad18 strain (AID 175); settings: S. cerevisiae mlh1 rad18 strain growth inhibition, stronger effect = higher value
Summary of the method: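 Read-out is yeast growth inhibition, calculated against vehicle-only controls. The compound was applied to a strain engineered with DNA damage repair alterations.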

[16] = NCI Yeast Anticancer Drug Screen. Data for the rad18 strain (AID 177); settings: S. cerevisiae rad18 mutant growth inhibition, stronger effect = higher value
Summary of the method: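 Growth of the mutant yeast strain after compound exposure, normalised to vehicle-only cultures.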

[17] = at 5.0 µM (retest, dose inferred, filed as 0.5)
[18] = at 50.0 µM (retest, dose inferred, filed as 5.0)

Measured: growth inhibition

CCOC(=O)C1([Se]c2ccccc2)CCCC1=O (stereo unspecified)
inactive: [1]; at 1.2 µM 11% | [1]; at 3.7 µM 28% | [1]; at 11.0 µM 40% | [1]; at 33.0 µM 53% | [2]; at 1.2 µM 16% | [2]; at 3.7 µM 19% | [2]; at 11.0 µM 24% | [2]; at 33.0 µM 50% | [3]; at 1.2 µM -7% | [3]; at 3.7 µM 14% | [3]; at 11.0 µM 44% | [4]; at 1.2 µM -4% | [4]; at 3.7 µM -5% | [4]; at 11.0 µM 4% | [4]; at 33.0 µM 32% | [5]; at 1.2 µM 17% | [5]; at 3.7 µM 15% | [5]; [17] 16% | [5]; at 11.0 µM 23% | [5]; at 33.0 µM 44% | [5]; [18] 63% | [6]; at 1.2 µM 1% | [6]; at 3.7 µM -6% | [6]; [17] -18% | [6]; at 11.0 µM 9% | [6]; at 33.0 µM 30% | [6]; [18] 43% | [6]; at 100.0 µM -11% | [7]; at 1.2 µM -9% | [7]; at 3.7 µM 1% | [7]; at 11.0 µM -11% | [7]; at 33.0 µM 25% | [8]; [17] -3% | [8]; [18] 59% | [9]; at 1.2 µM 2% | [9]; at 3.7 µM 6% | [9]; at 11.0 µM 16% | [9]; at 33.0 µM 11% | [9]; at 100.0 µM 68% | [10]; [17] 14% | [10]; [18] 52% | [11]; at 1.2 µM -4% | [11]; at 3.7 µM 0% | [11]; [17] 10% | [11]; at 11.0 µM -13% | [11]; at 33.0 µM 13% | [12]; at 1.2 µM 2% | [12]; at 3.7 µM 21% | [12]; at 11.0 µM 22% | [12]; at 33.0 µM 49% | [13]; at 1.2 µM 8% | [13]; at 3.7 µM 6% | [13]; at 11.0 µM 33% | [13]; at 33.0 µM 58% | [14]; at 1.2 µM 22% | [14]; at 3.7 µM 42% | [14]; at 11.0 µM 56% | [15]; [17] 34%
active: [1]; at 100.0 µM 92% | [2]; at 100.0 µM 91% | [3]; at 33.0 µM 87% | [3]; at 100.0 µM 96% | [4]; at 100.0 µM 85% | [5]; at 50.0 µM 84.2% | [5]; at 100.0 µM 92% | [6]; at 50.0 µM 71.8% | [7]; at 100.0 µM 94% | [8]; at 50.0 µM 84.2% | [10]; at 50.0 µM 73.2% | [11]; [18] 82% | [11]; at 50.0 µM 81.2% | [11]; at 100.0 µM 90% | [12]; at 100.0 µM 88% | [13]; at 100.0 µM 83% | [14]; at 33.0 µM 75% | [14]; at 100.0 µM 97% | [15]; [18] 87% | [15]; at 50.0 µM 76.6%

O=C(c1ccccc1)C1C(c2ccccc2[N+](=O)[O-])N1C1CCCCC1 (stereo unspecified)
inactive: [1]; at 1.2 µM -1% | [1]; at 3.7 µM 7% | [1]; at 11.0 µM 30% | [2]; at 1.2 µM -1% | [2]; at 3.7 µM 1% | [2]; at 11.0 µM 8% | [2]; at 33.0 µM 41% | [3]; at 1.2 µM 5% | [3]; at 3.7 µM 19% | [3]; at 11.0 µM 48% | [4]; at 1.2 µM 1% | [4]; at 3.7 µM 2% | [4]; at 11.0 µM 10% | [4]; at 33.0 µM 52% | [5]; at 1.2 µM 2% | [5]; at 3.7 µM 3% | [5]; [17] -2% | [5]; at 11.0 µM 28% | [6]; at 1.2 µM 4% | [6]; at 3.7 µM 10% | [6]; [17] 1% | [6]; at 11.0 µM 23% | [6]; at 33.0 µM 66% | [6]; [18] 58% | [7]; at 1.2 µM -1% | [7]; at 3.7 µM 3% | [7]; at 11.0 µM 7% | [7]; at 33.0 µM 13% | [7]; at 100.0 µM 64% | [8]; [17] 15% | [9]; at 1.2 µM -4% | [9]; at 3.7 µM -2% | [9]; at 11.0 µM 3% | [9]; at 33.0 µM 38% | [10]; [17] -18% | [10]; [18] 13% | [11]; at 1.2 µM -11% | [11]; at 3.7 µM -2% | [11]; [17] -4% | [11]; at 11.0 µM -14% | [12]; at 1.2 µM 1% | [12]; at 3.7 µM 3% | [12]; at 11.0 µM 11% | [12]; at 33.0 µM 62% | [13]; at 1.2 µM 4% | [13]; at 3.7 µM 8% | [13]; at 11.0 µM 19% | [13]; at 33.0 µM 45% | [14]; at 1.2 µM 9% | [14]; at 3.7 µM 21% | [14]; at 11.0 µM 52% | [15]; [17] 0% | [16]; at 1.2 µM 10% | [16]; at 3.7 µM 23% | [16]; at 11.0 µM 65%
active: [1]; at 33.0 µM 80% | [1]; at 100.0 µM 89% | [2]; at 100.0 µM 80% | [3]; at 33.0 µM 80% | [3]; at 100.0 µM 82% | [4]; at 100.0 µM 83% | [5]; at 33.0 µM 71% | [5]; [18] 72% | [5]; at 50.0 µM 96.9% | [5]; at 100.0 µM 84% | [6]; at 50.0 µM 94.7% | [6]; at 100.0 µM 88% | [8]; [18] 75% | [8]; at 50.0 µM 93.6% | [9]; at 100.0 µM 78% | [10]; at 50.0 µM 83.2% | [11]; at 33.0 µM 70% | [11]; [18] 72% | [11]; at 50.0 µM 95% | [11]; at 100.0 µM 87% | [12]; at 100.0 µM 84% | [13]; at 100.0 µM 90% | [14]; at 33.0 µM 85% | [14]; at 100.0 µM 91% | [15]; [18] 80% | [15]; at 50.0 µM 96.2% | [16]; at 33.0 µM 88% | [16]; at 100.0 µM 91%
